# Laboratory results taken from article PMC11006913.
# Changes are numbered by the printed parent chain.
# Assays:
# Experiment in all cases: PBM; 200 nM protein, PBS
# Conditions in all cases: dsDNA, one strand shown
# [1] = target: ALX4 (Homo sapiens, UniProt Q9H161 200-286)
# [2] = target: T1, PAX4 (Homo sapiens, UniProt O43316 9-242, R200K)
# T1 sequence: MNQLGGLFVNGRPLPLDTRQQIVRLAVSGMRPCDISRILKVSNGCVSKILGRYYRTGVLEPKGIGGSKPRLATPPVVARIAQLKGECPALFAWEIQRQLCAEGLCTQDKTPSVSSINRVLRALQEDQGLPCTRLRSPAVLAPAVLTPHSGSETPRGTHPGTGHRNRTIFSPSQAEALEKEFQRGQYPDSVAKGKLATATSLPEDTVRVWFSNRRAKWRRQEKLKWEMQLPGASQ
# [3] = target: PRRX1 (Homo sapiens, UniProt P54821 80-166, F113S)
# [4] = target: T2, VENTX (Homo sapiens, UniProt O95231 78-163, Y115F)
# T2 sequence: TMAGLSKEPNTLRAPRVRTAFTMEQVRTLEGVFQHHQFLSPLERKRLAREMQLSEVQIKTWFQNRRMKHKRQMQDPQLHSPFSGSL
# [5] = target: HOXA2 (Homo sapiens, UniProt O43364 129-215, R185T)
# [6] = target: T3, PAX4 (Homo sapiens, UniProt O43316 9-242, R200Q)
# T3 sequence: T1 sequence with K192Q
# [7] = target: T4, PAX4 (Homo sapiens, UniProt O43316 9-242, F177V)
# T4 sequence: T1 sequence with F169V, K192R
# [8] = target: T5, PAX4 (Homo sapiens, UniProt O43316 9-242, F177Y)
# T5 sequence: T1 sequence with F169Y, K192R
# [9] = target: MSX2 (Homo sapiens, UniProt P35548 130-214, F161Y)
# [10] = target: VAX1 (Homo sapiens, UniProt Q5SQQ9 86-172, T142I)
# [11] = target: HOXA4 (Homo sapiens, UniProt Q00056 201-287, W262F)
# [12] = target: PRRX1 (Homo sapiens, UniProt P54821 80-166)
# [13] = target: HOXA4 (Homo sapiens, UniProt Q00056 201-287, R217L)
# [14] = target: MSX2 (Homo sapiens, UniProt P35548 130-214)
# [15] = target: VAX1 (Homo sapiens, UniProt Q5SQQ9 86-172, K157R)
# [16] = target: HOXB6 (Homo sapiens, UniProt P17509 132-218, K202E)
# [17] = target: HOXA2 (Homo sapiens, UniProt O43364 129-215, R185K)
# [18] = target: T6, VENTX (Homo sapiens, UniProt O95231 78-163, R121Q)
# T6 sequence: T2 sequence with F38Y, R44Q
# [19] = target: HOXB4 (Homo sapiens, UniProt P17483 148-234, V174I)
# Sequence of HOXB4 (P17483 148-234 V174I): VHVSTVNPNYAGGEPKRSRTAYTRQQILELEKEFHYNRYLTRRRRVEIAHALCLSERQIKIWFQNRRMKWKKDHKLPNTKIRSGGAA
# Sequence of PRRX1 (Homo sapiens, UniProt P54821 80-166, F113S) (P54821 80-166 F113S): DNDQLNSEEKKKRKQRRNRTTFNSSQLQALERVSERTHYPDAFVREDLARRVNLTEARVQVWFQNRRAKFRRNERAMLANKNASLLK
# Sequence of ALX4 (Q9H161 200-286): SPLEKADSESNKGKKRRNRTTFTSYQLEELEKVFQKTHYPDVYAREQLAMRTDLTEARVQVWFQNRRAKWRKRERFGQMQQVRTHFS
# Sequence of HOXA2 (Homo sapiens, UniProt O43364 129-215, R185K) (O43364 129-215 R185K): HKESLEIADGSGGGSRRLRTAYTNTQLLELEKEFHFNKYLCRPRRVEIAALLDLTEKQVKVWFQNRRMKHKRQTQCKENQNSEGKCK
# Sequence of HOXA2 (Homo sapiens, UniProt O43364 129-215, R185T) (O43364 129-215 R185T): as the sequence (O43364 129-215 R185K) above, with K57T counted along it
# Sequence of HOXA4 (Homo sapiens, UniProt Q00056 201-287, W262F) (Q00056 201-287 W262F): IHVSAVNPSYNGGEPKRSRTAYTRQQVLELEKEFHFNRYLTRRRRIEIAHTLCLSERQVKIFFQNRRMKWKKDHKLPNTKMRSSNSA
# Sequence of MSX2 (Homo sapiens, UniProt P35548 130-214, F161Y) (P35548 130-214 F161Y): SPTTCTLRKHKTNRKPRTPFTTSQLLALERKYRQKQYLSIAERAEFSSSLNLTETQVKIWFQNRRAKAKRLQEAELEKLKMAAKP
# Sequence of MSX2 (Homo sapiens, UniProt P35548 130-214) (P35548 130-214): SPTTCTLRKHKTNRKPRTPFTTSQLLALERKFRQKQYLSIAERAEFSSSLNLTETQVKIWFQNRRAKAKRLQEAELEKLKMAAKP
# Sequence of PRRX1 (Homo sapiens, UniProt P54821 80-166) (P54821 80-166): as the sequence (P54821 80-166 F113S) above, with S34F counted along it
# Sequence of HOXA4 (Homo sapiens, UniProt Q00056 201-287, R217L) (Q00056 201-287 R217L): as the sequence (Q00056 201-287 W262F) above, with R17L, F62W counted along it
# Sequence of VAX1 (Homo sapiens, UniProt Q5SQQ9 86-172, T142I) (Q5SQQ9 86-172 T142I): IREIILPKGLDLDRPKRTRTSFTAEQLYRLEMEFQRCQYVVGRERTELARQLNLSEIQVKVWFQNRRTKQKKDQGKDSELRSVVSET
# Sequence of HOXB6 (P17509 132-218 K202E): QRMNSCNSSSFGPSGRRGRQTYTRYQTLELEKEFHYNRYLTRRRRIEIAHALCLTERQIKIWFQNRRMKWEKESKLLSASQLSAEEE
# Sequence of VAX1 (Homo sapiens, UniProt Q5SQQ9 86-172, K157R) (Q5SQQ9 86-172 K157R): as the sequence (Q5SQQ9 86-172 T142I) above, with I57T, K72R counted along it
sequence,measurement,setting,value
AATTAAGC,binding signal,[1],"13.7 upbm affinity estimate (log intensity, higher = more binding, comparable within an allelic series)"
same,binding signal,[2],"11.7 upbm affinity estimate (log intensity, higher = more binding, comparable within an allelic series)"
same,binding signal,[3],"11 upbm affinity estimate (log intensity, higher = more binding, comparable within an allelic series)"
same,binding signal,[4],"11.5 upbm affinity estimate (log intensity, higher = more binding, comparable within an allelic series)"
same,binding signal,[5],"12.5 upbm affinity estimate (log intensity, higher = more binding, comparable within an allelic series)"
same,binding signal,[6],"12 upbm affinity estimate (log intensity, higher = more binding, comparable within an allelic series)"
same,binding signal,[7],"10.5 upbm affinity estimate (log intensity, higher = more binding, comparable within an allelic series)"
same,binding signal,[8],"11 upbm affinity estimate (log intensity, higher = more binding, comparable within an allelic series)"
same,binding signal,[9],"12.9 upbm affinity estimate (log intensity, higher = more binding, comparable within an allelic series)"
same,binding signal,[10],"12.3 upbm affinity estimate (log intensity, higher = more binding, comparable within an allelic series)"
same,binding signal,[11],"11.5 upbm affinity estimate (log intensity, higher = more binding, comparable within an allelic series)"
same,binding signal,[12],"13.3 upbm affinity estimate (log intensity, higher = more binding, comparable within an allelic series)"
CAATTACG,binding signal,[13],"11.6 upbm affinity estimate (log intensity, higher = more binding, comparable within an allelic series)"
same,binding signal,[14],"13.7 upbm affinity estimate (log intensity, higher = more binding, comparable within an allelic series)"
same,binding signal,[9],"13.4 upbm affinity estimate (log intensity, higher = more binding, comparable within an allelic series)"
same,binding signal,[11],"10.9 upbm affinity estimate (log intensity, higher = more binding, comparable within an allelic series)"
same,binding signal,[15],"12.3 upbm affinity estimate (log intensity, higher = more binding, comparable within an allelic series)"
CCAATTAC,binding signal,[1],"13.8 upbm affinity estimate (log intensity, higher = more binding, comparable within an allelic series)"
same,binding signal,[3],"11.1 upbm affinity estimate (log intensity, higher = more binding, comparable within an allelic series)"
same,binding signal,[14],"13.9 upbm affinity estimate (log intensity, higher = more binding, comparable within an allelic series)"
same,binding signal,[9],"13.5 upbm affinity estimate (log intensity, higher = more binding, comparable within an allelic series)"
same,binding signal,[12],"13.4 upbm affinity estimate (log intensity, higher = more binding, comparable within an allelic series)"
AATTAAGA,binding signal,[1],"13.6 upbm affinity estimate (log intensity, higher = more binding, comparable within an allelic series)"
same,binding signal,[2],"11.6 upbm affinity estimate (log intensity, higher = more binding, comparable within an allelic series)"
same,binding signal,[3],"11.2 upbm affinity estimate (log intensity, higher = more binding, comparable within an allelic series)"
same,binding signal,[6],"11.9 upbm affinity estimate (log intensity, higher = more binding, comparable within an allelic series)"
same,binding signal,[7],"10.5 upbm affinity estimate (log intensity, higher = more binding, comparable within an allelic series)"
same,binding signal,[8],"10.9 upbm affinity estimate (log intensity, higher = more binding, comparable within an allelic series)"
same,binding signal,[11],"11.6 upbm affinity estimate (log intensity, higher = more binding, comparable within an allelic series)"
AATTAACT,binding signal,[1],"13.9 upbm affinity estimate (log intensity, higher = more binding, comparable within an allelic series)"
same,binding signal,[2],"11.7 upbm affinity estimate (log intensity, higher = more binding, comparable within an allelic series)"
same,binding signal,[3],"11.2 upbm affinity estimate (log intensity, higher = more binding, comparable within an allelic series)"
same,binding signal,[16],"9.99 upbm affinity estimate (log intensity, higher = more binding, comparable within an allelic series)"
same,binding signal,[5],"12.5 upbm affinity estimate (log intensity, higher = more binding, comparable within an allelic series)"
same,binding signal,[13],"12.1 upbm affinity estimate (log intensity, higher = more binding, comparable within an allelic series)"
same,binding signal,[6],"12.1 upbm affinity estimate (log intensity, higher = more binding, comparable within an allelic series)"
same,binding signal,[7],"10.5 upbm affinity estimate (log intensity, higher = more binding, comparable within an allelic series)"
same,binding signal,[14],"13.5 upbm affinity estimate (log intensity, higher = more binding, comparable within an allelic series)"
same,binding signal,[8],"10.9 upbm affinity estimate (log intensity, higher = more binding, comparable within an allelic series)"
same,binding signal,[9],"13.1 upbm affinity estimate (log intensity, higher = more binding, comparable within an allelic series)"
same,binding signal,[11],"11.5 upbm affinity estimate (log intensity, higher = more binding, comparable within an allelic series)"
same,binding signal,[12],"13.3 upbm affinity estimate (log intensity, higher = more binding, comparable within an allelic series)"
AATTAAGT,binding signal,[1],"13.9 upbm affinity estimate (log intensity, higher = more binding, comparable within an allelic series)"
same,binding signal,[2],"11.6 upbm affinity estimate (log intensity, higher = more binding, comparable within an allelic series)"
same,binding signal,[3],"11.2 upbm affinity estimate (log intensity, higher = more binding, comparable within an allelic series)"
same,binding signal,[5],"12.1 upbm affinity estimate (log intensity, higher = more binding, comparable within an allelic series)"
same,binding signal,[6],"11.9 upbm affinity estimate (log intensity, higher = more binding, comparable within an allelic series)"
same,binding signal,[17],"12.8 upbm affinity estimate (log intensity, higher = more binding, comparable within an allelic series)"
same,binding signal,[7],"10.5 upbm affinity estimate (log intensity, higher = more binding, comparable within an allelic series)"
same,binding signal,[14],"13.3 upbm affinity estimate (log intensity, higher = more binding, comparable within an allelic series)"
same,binding signal,[8],"10.9 upbm affinity estimate (log intensity, higher = more binding, comparable within an allelic series)"
same,binding signal,[9],"12.9 upbm affinity estimate (log intensity, higher = more binding, comparable within an allelic series)"
same,binding signal,[11],"11.4 upbm affinity estimate (log intensity, higher = more binding, comparable within an allelic series)"
same,binding signal,[12],"13.3 upbm affinity estimate (log intensity, higher = more binding, comparable within an allelic series)"
ATAATTGG,binding signal,[1],"14 upbm affinity estimate (log intensity, higher = more binding, comparable within an allelic series)"
same,binding signal,[3],"11.5 upbm affinity estimate (log intensity, higher = more binding, comparable within an allelic series)"
same,binding signal,[6],"11.9 upbm affinity estimate (log intensity, higher = more binding, comparable within an allelic series)"
same,binding signal,[14],"14.1 upbm affinity estimate (log intensity, higher = more binding, comparable within an allelic series)"
same,binding signal,[9],"13.7 upbm affinity estimate (log intensity, higher = more binding, comparable within an allelic series)"
same,binding signal,[12],"13.4 upbm affinity estimate (log intensity, higher = more binding, comparable within an allelic series)"
AATTAGCA,binding signal,[18],"11.7 upbm affinity estimate (log intensity, higher = more binding, comparable within an allelic series)"
same,binding signal,[1],"13.6 upbm affinity estimate (log intensity, higher = more binding, comparable within an allelic series)"
same,binding signal,[2],"11.6 upbm affinity estimate (log intensity, higher = more binding, comparable within an allelic series)"
same,binding signal,[3],"11 upbm affinity estimate (log intensity, higher = more binding, comparable within an allelic series)"
same,binding signal,[4],"11.5 upbm affinity estimate (log intensity, higher = more binding, comparable within an allelic series)"
same,binding signal,[5],"12.4 upbm affinity estimate (log intensity, higher = more binding, comparable within an allelic series)"
same,binding signal,[6],"11.9 upbm affinity estimate (log intensity, higher = more binding, comparable within an allelic series)"
same,binding signal,[17],"13 upbm affinity estimate (log intensity, higher = more binding, comparable within an allelic series)"
same,binding signal,[7],"10.5 upbm affinity estimate (log intensity, higher = more binding, comparable within an allelic series)"
same,binding signal,[8],"10.9 upbm affinity estimate (log intensity, higher = more binding, comparable within an allelic series)"
same,binding signal,[11],"11.5 upbm affinity estimate (log intensity, higher = more binding, comparable within an allelic series)"
same,binding signal,[12],"13.2 upbm affinity estimate (log intensity, higher = more binding, comparable within an allelic series)"
TAATTGAA,binding signal,[1],"13.9 upbm affinity estimate (log intensity, higher = more binding, comparable within an allelic series)"
same,binding signal,[3],"11.2 upbm affinity estimate (log intensity, higher = more binding, comparable within an allelic series)"
same,binding signal,[5],"12.5 upbm affinity estimate (log intensity, higher = more binding, comparable within an allelic series)"
same,binding signal,[19],"13.6 upbm affinity estimate (log intensity, higher = more binding, comparable within an allelic series)"
same,binding signal,[14],"13.6 upbm affinity estimate (log intensity, higher = more binding, comparable within an allelic series)"
same,binding signal,[9],"13.2 upbm affinity estimate (log intensity, higher = more binding, comparable within an allelic series)"
same,binding signal,[12],"13.3 upbm affinity estimate (log intensity, higher = more binding, comparable within an allelic series)"
GAGGGGGC,binding signal,[5],"7.01 upbm affinity estimate (log intensity, higher = more binding, comparable within an allelic series)"
same,binding signal,[17],"10.1 upbm affinity estimate (log intensity, higher = more binding, comparable within an allelic series)"
